D1 ag – human D1 receptor agonism; P21728; HEK293 T-REx D1 cells, calcium flux, agonist mode; activation, % at 2 µM; hit rate 1% among 360,000; note: 0% is about no effect
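Inducible HEK293 T-REx D1 cells, force-coupled to calcium signalling, were plated at 4000 cells/well with tetracycline and held overnight at 30 C. After no-wash calcium dye loading, compound-evoked calcium rise over 180 s flagged agonists.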
TRHR enhancer – allosterically enhances the human TRH receptor; hit rate 0.66% among 360,000; enhancement, % at 2 µM; TRHR cells, fluo-8 calcium fluorescence, EC20 TRH enhancement; in the data active = enhancement above about 30%; note: 0% is about no effect
Target sequence (P34981 whole entry, looked up): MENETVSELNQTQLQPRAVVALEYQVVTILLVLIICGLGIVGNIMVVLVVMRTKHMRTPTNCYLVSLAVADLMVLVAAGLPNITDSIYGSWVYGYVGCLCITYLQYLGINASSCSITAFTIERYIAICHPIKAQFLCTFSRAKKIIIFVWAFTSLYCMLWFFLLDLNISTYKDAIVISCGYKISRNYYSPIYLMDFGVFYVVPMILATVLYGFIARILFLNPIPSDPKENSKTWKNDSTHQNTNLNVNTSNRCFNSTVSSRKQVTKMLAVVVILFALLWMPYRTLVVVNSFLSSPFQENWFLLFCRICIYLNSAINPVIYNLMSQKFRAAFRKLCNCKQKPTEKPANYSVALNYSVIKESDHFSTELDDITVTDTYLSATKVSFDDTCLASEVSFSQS
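Enhancer read-out: after compound pinning and an initial kinetic agonist-mode read, an EC20 of TRH (10 nM final) was injected and fluo-8 calcium signal (Ex 480/Em 530) followed at 1 s/cycle for 100 cycles in TRHR-expressing cells.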
Glioma ERSR ind – induces the endoplasmic reticulum stress response in human glioma cells; U87-MG GRP78 promoter luciferase reporter, 16 h; hit rate 0.02% among 420,000; Potency, µM, for the others: top-dose activation, usual class: activators; AID 602332; active = well fitted activation curve with a large enough effect; note: potency is the fitted concentration of half-maximal effect; series mostly up to about 76 µM; % of control where 0% means no effect; nearly all actives have a fitted effect of over 35% in size
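ERSR induction read as luciferase luminescence (Bright-Glo, 10 min at room temperature) in stably transfected human U87-MG glioma cells exposed to compounds for 16 h, using GRP78 as sensor.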
D1 antag – blocks dopamine activation of the human D1 receptor | hit rate 3.2% among 360,000 | HEK293 TREx D1 cells, calcium flux, dopamine EC80; hits give low values | activity change, negative = inhibition, % at 10 µM | P21728 | AID 504652; in the data active = activity change below about -30%; note: % is set by controls: 0 for no effect and ±100 for the full control effect
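Allosteric or orthosteric antagonism assessed as attenuation of the calcium response to EC80 dopamine, added 180 s after compound, in induced HEK293 Trex D1 cells loaded with no-wash calcium dye.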
D1 PAM – enhances dopamine response at the human D1 receptor. hit rate 0.036% among 360,000. potentiation, % at 10 µM. AID 504651. HEK293 TREx D1 cells, calcium flux, dopamine EC20 potentiation; in the data active = potentiation above about 30%; note: 0% is about no effect
TRHR agonist – TRH receptor (human) agonism; P34981; activation, % at 2 µM; AID 493084; TRHR cells, calcium flux fluo-8, FDSS agonist mode; hit rate 0.18% among 360,000; note: 0% is about no effect
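TRHR-expressing cells loaded with fluo-8 calcium dye; 23 nL library compound pin-transferred, kinetic FDSS fluorescence (Ex 480/Em 530) recorded about 180 s for agonist-induced calcium release, before a 10 nM TRH EC20 addition for potentiator mode.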
* marks the source's active call; other numbers are inactive results. Only some compounds are listed: those with a hit (about 4% of all), similar ones and a draw of the others. Cut-off read from the data, not from the text of the source, unless noted: active = activation above about 30%; inactive = the rest.

How did O=C(NC(=S)Nn1cnnc1)c1ccccc1Cl do in these assays?
D1 ag: 2; TRHR enhancer: -4; Glioma ERSR ind: -1%; D1 antag: 5; D1 PAM: -2; TRHR agonist: 0

Results for CN1CCN(/N=C/c2ccc(OCc3ccccc3)cc2)CC1 ?
D1 ag: 32*; TRHR enhancer: 1; Glioma ERSR ind: 0%; D1 antag: -69*; D1 PAM: -19; TRHR agonist: 0

What do the screens show for `CCC1(c2ccc(F)cc2)NC(=O)N(CC(=O)Nc2cccc(S(=O)(=O)N3CCCCC3)c2)C1=O` (configuration not stated)?
D1 ag: 6; TRHR enhancer: 5; Glioma ERSR ind: -4%; D1 antag: 10; D1 PAM: 4; TRHR agonist: 1

Results for CCCNC(=O)COC(=O)c1cc(-c2ccc(OC)cc2)nc2ccccc12 ?
D1 ag: -2; TRHR enhancer: -14; Glioma ERSR ind: 0%; D1 antag: -1; D1 PAM: -1; TRHR agonist: -1

Results for COc1ccc(OCCn2c(=N)n(CCO)c3ccccc32)cc1 ?
D1 ag: 4; TRHR enhancer: 0; Glioma ERSR ind: -3%; D1 antag: 12; D1 PAM: -4; TRHR agonist: 1

What do the screens show for `CCC(=O)N1CCCc2cc(S(=O)(=O)N3CCC(C(=O)Nc4ccc(F)c(F)c4)CC3)ccc21`?
D1 ag: 1; TRHR enhancer: -3; Glioma ERSR ind: -3%; D1 antag: -32*; D1 PAM: -7; TRHR agonist: -1

Results for O=C(O)c1cccc(N/N=C/c2cccnc2)c1 ?
D1 ag: 0; TRHR enhancer: 12; Glioma ERSR ind: -14%; D1 antag: -31*; D1 PAM: -4; TRHR agonist: 1

Results for N#CC1(Nc2cccc(Br)c2)C(=O)Nc2ccccc21 (configuration not stated) ?
D1 ag: 53*; TRHR enhancer: 8; Glioma ERSR ind: -3%; D1 antag: -17; D1 PAM: 0; TRHR agonist: -2

How did Cn1cc(CN(C(=O)Nc2ccc(Cl)c(Cl)c2)C2CCCCC2)c2ccccc21 do in these assays?
D1 ag: 7; TRHR enhancer: 6; Glioma ERSR ind: 1%; D1 antag: -47*; D1 PAM: 5; TRHR agonist: 2

Results for Cc1ccc(NC2=C(Cl)C(=O)OC2OC(=O)c2ccco2)cc1 (configuration not stated) ?
D1 ag: 4; TRHR enhancer: -5; Glioma ERSR ind: 0%; D1 antag: -21; D1 PAM: -1; TRHR agonist: 0

What do the screens show for `Cc1ccc(SCC(=O)OCC(=O)N(C)CC(=O)Nc2ccc(F)cc2)cc1C`?
D1 ag: 53*; TRHR enhancer: 35*; Glioma ERSR ind: -2%; D1 antag: 62; D1 PAM: 8; TRHR agonist: 0

What do the screens show for `CCOc1ccc(Nc2oc(-c3ccc(Cl)cc3)nc2C#N)cc1`?
D1 ag: 1; TRHR enhancer: 0; Glioma ERSR ind: 5%; D1 antag: 4; D1 PAM: -5; TRHR agonist: 0

Results for Cc1cccc(Cn2c(COc3ccc(Cl)cc3)nc3ccccc32)c1 ?
D1 ag: 32*; TRHR enhancer: 0; D1 antag: -9; D1 PAM: -3; TRHR agonist: 4

What do the screens show for `COc1cc(OC)cc(-c2c(-c3cccs3)c3cc(-c4ccc5cc[nH]c5c4)ccc3n2C)c1`?
D1 ag: -1; TRHR enhancer: -4; Glioma ERSR ind: -3%; D1 PAM: -3; TRHR agonist: 0

What do the screens show for `CCOC(=O)CN(C(=O)Cn1nnc(-c2ccc(C)cc2)n1)C(CC)C(=O)NC1CCCC1` (configuration not stated)?
D1 ag: 0; TRHR enhancer: 2; Glioma ERSR ind: -5%; D1 antag: -7; D1 PAM: -6; TRHR agonist: 0

What do the screens show for `CCSc1nnc([C@H](Cc2ccccc2)NC(=O)OC(C)(C)C)o1`?
D1 ag: 1; TRHR enhancer: -4; Glioma ERSR ind: -1%; D1 PAM: -1; TRHR agonist: -1
